High-throughput results (PubChem)
Cdc42 wt: modulators of GTP binding to wildtype Cdc42, primary screen, biochemical, multiplex bead flow cytometry, Bodipy-GTP | Cell division control protein 42 homolog (Homo sapiens), P60953 | GST-Cdc42 beads; actives lie on both sides | percent activity (GTP binding), % at 10 µM | 190,000 compounds, 0.2% hits | AID 761, 2007;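 active = percent activity GTP binding at least 20 points away from the 100% baseline, either down as inhibitor or up as activator; inconclusive = compound flagged as likely green fluorescent from well-wide comparison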;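 also: median bead fluorescence of bound Bodipy-FL-GTP at 100 nM; 0% = excess unlabeled GTP control and 100% = no compound control; below 100% means less GTP binding so inhibitor and above means activator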
Target sequence (P60953 whole entry, looked up): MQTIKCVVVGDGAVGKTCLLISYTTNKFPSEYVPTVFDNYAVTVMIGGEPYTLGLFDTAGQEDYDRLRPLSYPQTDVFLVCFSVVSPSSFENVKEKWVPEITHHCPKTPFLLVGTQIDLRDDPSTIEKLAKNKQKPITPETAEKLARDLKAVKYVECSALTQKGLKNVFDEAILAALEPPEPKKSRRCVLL
Rac1 wt GTP bind: wildtype Rac1 GTP binding modulators, primary screen, biochemical, GST-Rac1 beads, flow cytometry, multiplex | fluorescent GTP binding; actives lie on both sides; 0 = cold GTP competed, 100 = untreated | GTP binding activity (% of control), % at 10 µM | 190,000 compounds, 0.27% hits | AID 757, 2007;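 active = GTP binding activity at least 20 points away from the 100% control level, either lower or higher; inconclusive = compound flagged as likely green fluorescent, judged across all proteins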
Rab2A wt mod: modulators of GTP binding to Rab2A wildtype, primary screen, biochemical, dog, bead-based flow cytometry, multiplex; Ras-related protein Rab-2A (Canis lupus familiaris), P61105; GST-Rab2 wt beads, Bodipy-GTP binding; GTP binding activity, % at 10 µM; 190,000 compounds, 0.19% hits;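 active = GTP binding activity at least 20 points away from 100%, either lowered or raised; inconclusive = signal likely due to the compound's own green fluorescence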;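 also: 0% = beads with excess unlabeled GTP and 100% = no-compound control corrected for plate trend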
HRas wt GTP: modulators of GTP binding to HRas wildtype, primary screen, biochemical, bead-based flow cytometry, multiplex; GTPase HRas (Homo sapiens), P01112; GST-Ras wt beads, Bodipy-FL-GTP binding; actives lie on both sides; GTP binding activity, % at 10 µM; 190,000 compounds, 0.14% hits;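 active = GTP binding activity at least 20% away from the 100% baseline, either lowered as inhibitor or raised as activator; inconclusive = flagged as likely green fluorescent, judged across all proteins in the well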;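 also: 0% = unlabeled GTP competition control and 100% = no-compound control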
Target sequence (P01112 whole entry, looked up): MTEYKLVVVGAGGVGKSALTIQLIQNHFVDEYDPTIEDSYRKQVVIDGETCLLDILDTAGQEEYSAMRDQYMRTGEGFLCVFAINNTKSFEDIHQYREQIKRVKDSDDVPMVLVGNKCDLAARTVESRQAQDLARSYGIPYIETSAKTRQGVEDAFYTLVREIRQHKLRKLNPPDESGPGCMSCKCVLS
Rab7 wt modul: modulators of GTP binding to Rab7, primary screen, biochemical, wildtype, multiplex bead flow cytometry; GST-Rab7 beads, fluorescent GTP binding; actives lie on both sides; untreated = 100%, excess cold GTP = 0%; AID 758, 2007; Rab7 GTPase wild type (dog), Bodipy-FL-GTP binding; 190,000 compounds, 0.055% hits; GTP binding activity (percent of control), % at 10 µM;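 active = fluorescent GTP binding to Rab7 beads changed by at least 20 points from the 100% baseline, either direction, mostly lower; inconclusive = compound itself probably fluorescent, or too few beads counted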;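 also: median green fluorescence of bound Bodipy-FL-GTP per Rab7 bead population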
Rac1 act GTP bind: GTP binding modulators of activated mutant Rac1, primary screen, biochemical, bead-based flow cytometry, multiplex, fluorescent GTP; Ras-related C3 botulinum toxin substrate 1 (Homo sapiens), P63000; GST-Rac1 activated beads; actives lie on both sides; 100% means binding = to untreated wells; percent activity (GTP binding), % at 10 µM; 190,000 compounds, 0.11% hits;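 active = GTP binding at least 20 percentage points away from the 100% baseline, in either direction, so actives lie on both sides; inconclusive = Compound likely fluorescent itself, or too few beads counted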
An asterisk follows results filed as active; ? = inconclusive; . = not tested or not shown; [ ] = dose if it differs, or a comment. A selection: hits, their analogues and other compounds. The true share with any hit is near 0.4%.

SMILES	Cdc42 wt	Rac1 wt GTP bind	Rab2A wt mod	HRas wt GTP	Rab7 wt modul	Rac1 act GTP bind
O=C1CS/C(=C\[N+](=O)[O-])N1c1ccccc1	106	101	102	102	101	98
COc1cc(NS(=O)(=O)c2ccc(NC(=O)/C=C/c3cccc([N+](=O)[O-])c3)cc2)ncn1	83	79*	86	86	90	86
CCOc1ccccc1NC(=S)NCC1CCCO1 (configuration not stated)	104	103	99	99	101	98
N#CC1(c2ccc(NC(=O)c3ccccc3F)cc2)CCCC1	100	101	94	101	97	98
CSC1=N/C(=C\c2ccc(C)cc2)C(=O)S1	107	103	104	105	98	99
O=C(COC(=O)c1ccc2c(c1)C(=O)N(c1cccc3ncccc13)C2=O)c1ccc(Cl)cc1	89	82	83	90	90	86
CN(C)C(CNC(=O)CNC(=O)c1ccc(Br)cc1)c1ccccc1 (configuration not stated)	94	97	94	96	95	93
N#Cc1c(=O)c2nc(NCCCO)ncc2n2c(=O)c3ccccc3[nH]c12	84	103	86	91	96	93
Cn1c(O)c(C2=c3ccccc3=NC2=O)[nH]c1=S	90	79*	85	87	94	90
Cc1cc(NS(=O)(=O)c2ccccc2)c(C)c(Cl)c1O	106	105	101	101	98	103
Cc1ccccc1NC(=O)CN1C(=O)S/C(=C\c2ccc(-c3cc(C(=O)O)ccc3C)o2)C1=O	79*	87	85	86	91	83
CCNC(=O)n1nccc1C(C)Oc1cccc(C(F)(F)F)c1 (configuration not stated)	100	101	99	102	102	98
C=CCSc1nc(N)c(C#N)c(-c2ccc(C)cc2)c1C#N	78*	78*	87	85	94	86
Cc1nc(C(F)(F)F)c(C(=O)N/N=C(\N)c2ccccn2)s1	98	99	98	98	98	97
COc1cc2ccccc2cc1C(=O)NC(=S)Nc1cccc(C(=O)O)c1	75*	81	75*	76*	85	80
Cc1c(CN2CCc3c([nH]c4ccccc34)C2CC(C)C)cnn1C (configuration not stated)	98	102	99	98	99	96
Cc1cc(C)n(CC(O)Cn2c3ccc(Cl)cc3c3cc(Cl)ccc32)c(=O)n1 (configuration not stated)	100	102	96	99	96	99
Cc1ccc(Sc2c(C)nn(C(=O)C3CC3)c2C)cc1	82	78*	81	84	90	79*
COc1ccc(-n2c(NC(=O)c3ccc(Br)o3)c(C#N)c3nc4ccccc4nc32)cc1	77*	79*	79*	81	85	79*
COC(CNC(=O)C1CCCN1C(=O)OCc1ccccc1)OC (configuration not stated)	119	121*[activator]	116	115	115	117
Cn1nc(C(=O)Nc2cccnc2)c2ccccc2c1=O	73*	85	69*	74*	92	86
CCOC(=O)c1c2c3c(c(Cl)ccc3[nH]c1=O)C(=O)c1ccccc1-2	41*	45*	44*	44*	88	65*
CCOC(=O)c1sc2nc(C)nc(SCC(=O)NC3CCS(=O)(=O)C3)c2c1C (configuration not stated)	95	97	95	93	95	95
C/C=C/c1ccccc1OCc1ccc(C(=O)O)o1	161*[activator]	194*[activator]	149*[activator]	145*[activator]	134*[activator]	146*[activator]
Cc1cc(C(=O)N=Nc2c(O)n(C(C)C)c3ccccc23)n[nH]1	94	93	96	96	97	93
SMILES	Cdc42 wt	Rac1 wt GTP bind	Rab2A wt mod	HRas wt GTP	Rab7 wt modul	Rac1 act GTP bind
COc1cc2[nH]c(=S)n(CC3CCCO3)c(=O)c2cc1OC (configuration not stated)	104	104	105	104	104	99
O=c1c2c(-c3ccccc3)csc2nc2c3ccccc3c(NCCN3CCOCC3)nn12	69*	55*	65*	65*	70*	82
Cc1ccc(/C=N/N(C)C2=NS(=O)(=O)c3ccccc32)o1	64*	64*	65*	66*	90	82
CCOC(=O)c1c(C)[nH]c(C)c1C(=O)COc1ncnc2cc([N+](=O)[O-])ccc12	64*	63*	63*	70*	74*	81
c1ccc(CN2CCN(CCOCCOc3cccc4ccccc34)CC2)cc1	80	88	78*	83	87	80
CCc1ccc(NC(=O)N(CCOC)C2CCN(C(C)=O)CC2)cc1	98	97	95	97	93	96
CC(C)NC(=O)C12CC3CC(C1)CC(n1cnc(Cl)n1)(C3)C2	111	121*[activator]	107	106	105	105
COc1ccc(-c2cc(-c3ccccc3)c(C#N)c(=S)[nH]2)cc1	79*	85	85	82	95	80
O=C(O)CSc1ncccc1C(=O)O	104	103	99	102	98	101
O=C1NC(=Nc2ccc(O)cc2)S/C1=C/c1ccco1	95	95	93	93	94	93
Cc1cc(-c2n[nH]c(=S)n2/N=C/C(Cl)=C/c2ccccc2)n[nH]1	92	85	85	77*	77*	85
COC(=O)c1ccccc1NC(=O)CSCC(=O)Nc1ccccc1OC	99	96	95	95	76*	97
CC1(C)Cc2c(sc(NC(=S)NC(=O)c3ccccc3)c2C(=O)O)CO1	.	70*	69*	67*	.	63*
COc1cc(-c2cc(=O)c3ccccc3o2)ccc1O	93	93	94	94	97	93
OC(CNCCC1C=Nc2ccccc21)Cn1c2ccc(Cl)cc2c2cc(Cl)ccc21 (configuration not stated)	115	144*[activator]	113	114	112	108
COc1ccccc1CNC(=O)c1c(N)n(CCCN2CCOCC2)c2nc3ccccc3nc12	80	78*	82	84	87	86
COc1cc(/C=N/NC(=O)c2cnn3c(C)cc(-c4ccccc4)nc23)ccc1O	89	89	89	96	94	89
